From PubChem BioAssay (Tox21) come the findings set out here.

The nature of assay [1]: qHTS assay for small molecule agonists of the p53 signaling pathway (AID 651631; calls by dose curve; further: nearly all actives have a fitted effect of over 15% in size; further: potency means the concentration at half of the fitted maximal effect). Conditions: HCT-116 p53RE-bla reporter, beta-lactamase FRET ratio, 16 h; series mostly up to 73.3 µM. The method, boiled down:
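Agonist mode screen using a stably integrated beta-lactamase gene under p53 response elements in HCT-116 cells. Compound exposure lasts 16 h at 37 °C; fluorescence intensity is measured following 2 h FRET substrate loading.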

Assay [2] can be described thus: qHTS assay for small molecules that induce genotoxicity in human embryonic kidney cells expressing luciferase-tagged ATAD5 (AID 651632). Further: nearly all actives have a fitted effect of over 15% in size. The note with it: HEK293T ATAD5-luciferase induction, 16 h; series mostly up to 83.3 µM. The essentials: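 HEK293T cells carrying a luciferase reporter tagged to ATAD5 were exposed to compound or DMSO vehicle for 16 hr at 37C, 5% CO2. Amplite was added, and after 30 min at room temperature luciferase activity was read as a marker of ATAD5 induction.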
Background: qHTS replaces the single test concentration by a dilution series.

A short description of assay [3]: qHTS assay for small molecule agonists of the p53 signaling pathway - cell viability (AID 651633; calls by dose curve; further: nearly all actives have a fitted effect of over 30% in size; further: potency means the concentration at half of the fitted maximal effect). Conditions: p53RE-bla HCT-116 viability, ATP luminescence, 16 h; series mostly up to 83.3 µM. The essentials: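 p53RE-bla cells, seeded at 4,000 per well and rested 5 h at 37 C/5% CO2, received compounds in DMSO for 16 h at 37 C. CellTiter-Glo was then added, and luminescence was read after 30 min at room temperature to gauge cytotoxicity.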

The nature of assay [4]: qHTS assay for small molecules that induce genotoxicity in human embryonic kidney cells expressing luciferase-tagged ATAD5 - cell viability (AID 651634; calls by dose curve; further: nearly all actives have a fitted effect of over 25% in size; further: potency means the concentration at half of the fitted maximal effect). The note with it: HEK293T ATAD5-luc cells viability, CellTiter-Fluor, 15.5 h; series mostly up to 83.3 µM. The essentials: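 HEK293T cells expressing luciferase-tagged ATAD5 were exposed to compound or DMSO for 15.5 hr at 37C, 5% CO2. Viability was then read as live-cell protease activity by CellTiter-Fluor fluorescence after 30 min at 37C.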

A short description of assay [5]: qHTS assay for small molecule disruptors of the mitochondrial membrane potential - cell viability (AID 720634; calls by dose curve; further: nearly all actives have a fitted effect of over 20% in size; further: potency means the concentration at half of the fitted maximal effect). Conditions: HepG2 viability, ATP luminescence (CellTiter-Glo), 1 h; series mostly up to 83.2 µM. The essentials:
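HepG2 cells seeded overnight at 37 C, then exposed to compound or DMSO for 1 hr at 37 C, 5% CO2. m-MPI dye added, then CellTiter-Glo for 30 min at room temperature; viability read as ATP luminescence.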

The nature of assay [6]: qHTS assay for small molecule disruptors of the mitochondrial membrane potential (AID 720635). Further: potency means the concentration at half of the fitted maximal effect. The note with it: HepG2 mitochondrial membrane potential, Mito-MPS dye ratio; series mostly up to 83.2 µM. The essentials: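 HepG2 cells (2,000/well) attached overnight at 37C, then took compound for 1 hr at 37C, 5% CO2. Mito-MPS dye was added for 30 min; fluorescence was read at 490/535 nm (monomers) and 540/590 nm (aggregates).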

Assay [7] can be described thus: qHTS assay to test for compound auto fluorescence at 590 nm (red) in HepG2 cells (AID 720674). Conditions: HepG2 autofluorescence, red 540/590 nm, 1 h; series mostly up to 91.3 µM. The method, boiled down:
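Intrinsic compound fluorescence in the red window (Ex/Em 540/590 nm) is measured in attached HepG2 cells exposed for 1 hr, DMSO vehicle as baseline, benchmarked to Rose Bengal sodium.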

Assay [8] can be described thus: qHTS assay to test for compound auto fluorescence at 535 nm (green) in HepG2 cells (AID 720675). Further: potency means the concentration at half of the fitted maximal effect. Conditions: green autofluorescence 485/535 nm, 1 h; series mostly up to 91.3 µM.
A short description of assay [9]: qHTS assay to test for compound auto fluorescence at 460 nm (blue) in HEK293 cells (AID 720678). Further: potency means the concentration at half of the fitted maximal effect. Conditions: blue autofluorescence 405/460 nm; series mostly up to 91.3 µM. The essentials:
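After cell attachment (4-5 hr, 37C), compounds were pinned onto HEK293 monolayers in 10% dialyzed FBS medium. The blue channel (405/460 nm) was read following overnight culture. Equivalency was calculated against triamterene.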

Assay [10] is described as follows: qHTS assay to test for compound auto fluorescence at 590 nm (red) in HEK293 cells (AID 720679). Conditions: red autofluorescence 540/590 nm; series mostly up to 91.3 µM. The method, boiled down:
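Plates of HEK293 cells (10% dialyzed FBS) are treated with 23 nL compound or DMSO vehicle after a 4-5 hr attachment period, incubated overnight at 37C, and read for red fluorescence at 540/590nm.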

SMILES strings stand for the structures. Several values for one entry are separate records, joined by “and”; a condition that tells them apart may be missing. Equal values may be shown once. Records with an inconclusive call do not appear. More than one record can exist for a structure, and the calls need not agree. Activity calls are given as the source filed them. Unless noted, the call rests on the fitted dose curve; in most records, active means well fitted curve in the direction sought with a large enough effect in the repeat runs; inconclusive means weak or mixed curves; inactive means no such curve, though single readings can be large; an effect the other way counts as inactive or inconclusive.
Tags describe the fitted curve by direction and shape or compound fluorescence and quenching.

Take `C1CC(COCC2CO2)CCC1COCC1CO1` (stereo not drawn): the Potency result in assay [1], in [2], in assay [3], in [4], in [5] and in assay [6] was “inactive” each time. Moreover, the Potency result in assay [7], in assay [8] and in assay [9] was “inactive” in each case.

In the case of `O=C(O)CCCCCCC(=O)O`, the Potency result in assay [1], in [2], in [3], in assay [5], in [6] and in assay [7] was “inactive” throughout. Besides, the Potency result in assay [8], in [9] and in assay [10] was “inactive” in each case.

As to `Nc1ccc2cc3ccc(N)cc3nc2c1`, the Potency in [1] was 3.35 µM (active) and 3.06 µM (active); in assay [6], 2.66 µM (active) and 1.22 µM (active); in assay [8], 12.6 µM (active); in assay [9] it was 12.6 µM [fluorescent] (active). Further, the Potency result in assay [2], in assay [3], in [5], in [7] and in assay [10] was “inactive” each time.

As for `C=CC(C)(CCC=C(C)C)OC(=O)/C=C/c1ccccc1` (stereo not drawn), the Potency result in assay [1], in [2], in [3], in assay [4], in [5] and in [7] was “inactive” throughout. Further, the Potency entry in assay [8] and in [9] was “inactive” each time.

Take `CC(=O)Oc1ccc(C2(c3ccc(OC(C)=O)cc3)Oc3ccccc3NC2=O)cc1`: the Potency in assay [1] was 2.37 µM (active); in assay [6] it was 23.7 µM (active). The Potency entry in [2], in assay [3], in assay [4], in [5], in [8] and in assay [9] was “inactive” throughout. Besides, the Potency entry in [10] was “inactive”.

Consider `Oc1c(Br)cc(Br)c2cccnc12`, for which the figures for the Potency in [1] and in assay [3] were 5.96 µM (active) and 6.68 µM (active), respectively. For the same compound, the Potency entry in assay [2], in assay [4], in assay [5], in assay [7] and in assay [8] was “inactive” in each case.

Turning to `O=C(Nc1ccc(Cl)cc1)Nc1ccc(Cl)c(C(F)(F)F)c1`, the Potency was 16.8 µM (active) in [1], 26.6 µM (active) in assay [3], 1.5 µM (active) in assay [5] and 0.596 µM (active) in assay [6]. The Potency result in [2], in assay [7], in [8], in assay [9] and in assay [10] was “inactive” throughout.

As to `CCCCCCCCCCCC(=O)N(CC)CC`, the Potency result in assay [1], in assay [2], in assay [3], in assay [5], in assay [6] and in assay [7] was “inactive” throughout. The Potency entry in assay [8], in assay [9] and in assay [10] was “inactive” in each case.

Consider `CC(C)(c1cc(Br)c(O)c(Br)c1)c1cc(Br)c(O)c(Br)c1`, for which the Potency in [1] was 48.4 µM (active) and 41 µM (active); in assay [3], 60.9 µM (active) and 24.3 µM (active) and 23 µM (active); in assay [5], “inactive and 60.9 µM (active)”; in assay [6] it was 4.84 µM (active) and 7.67 µM (active) and 1.83 µM (active). The Potency entry in [2], in [7], in assay [8], in assay [9] and in assay [10] was “inactive” in each case.

Regarding `CO[C@H]1C=CO[C@@]2(C)Oc3c(C)c(O)c4c(O)c(cc(O)c4c3C2=O)NC(=O)/C(C)=C\C=C/[C@H](C)[C@H](O)[C@@H](C)[C@@H](O)[C@@H](C)[C@H](OC(C)=O)[C@@H]1C`, the Potency result in assay [1], in [2], in [3], in assay [4], in [5] and in assay [7] was “inactive” each time. For the same compound, the Potency result in [8] and in assay [9] was “inactive” each time.

Regarding `O=C1OC(OC(=O)c2cccnc2Nc2cccc(C(F)(F)F)c2)c2ccccc21` (stereo not drawn), the Potency entry in assay [1], in assay [2], in [3], in [4], in [5] and in assay [8] was “inactive” each time. The Potency result in assay [9] was “inactive”. The Potency in assay [6] is 24.8 µM (active).

On to `CCCCOC(=O)C(C)CC` (stereo not drawn), for which the Potency entry in assay [1], in assay [2], in [3], in assay [5], in assay [7] and in [8] was “inactive” throughout. The Potency entry in assay [9] and in assay [10] was “inactive” in each case.

As for `O=C(O)c1cccc(Cl)n1`, the Potency entry in [1], in assay [2], in assay [3], in assay [4], in assay [5] and in assay [6] was “inactive” in each case. Further, the Potency entry in [8], in [9] and in assay [10] was “inactive” throughout.

On to `CC1(C)C(=O)N(Br)C(=O)N1Br`, for which the Potency result in assay [1], in assay [2], in [3], in [4], in [5] and in [6] was “inactive” each time. In addition, the Potency result in [7], in assay [8], in assay [9] and in assay [10] was “inactive” throughout.

For `CCC(C)(C)c1cc(O)c(C(C)(C)CC)cc1O`, the Potency was 54.5 µM (active) in assay [1], 43.3 µM (active) in assay [3] and 4.86 µM (active) in assay [6]. The Potency result in assay [2], in assay [5], in [7], in assay [8], in assay [9] and in [10] was “inactive” throughout.

As for `Cc1c(C(=O)O)cccc1[N+](=O)[O-]`, the Potency result in assay [1], in assay [2], in [3], in assay [4], in assay [5] and in assay [6] was “inactive” each time. For the same compound, the Potency result in assay [7], in [8] and in assay [9] was “inactive” in each case.

With `COC(=O)CC#N`, the Potency result in assay [1], in [2], in [3], in assay [4], in assay [5] and in assay [6] was “inactive” in each case. The Potency result in [8], in assay [9] and in assay [10] was “inactive” each time.

As to `CCCCCCCCCCOCC(O)CN` (stereo not drawn), the Potency in assay [1] is 33.5 µM (active); in [3], 29.8 µM (active). For the same compound, the Potency result in assay [2], in assay [5], in [8], in [9] and in assay [10] was “inactive” throughout.

As to `S=P(N1CC1)(N1CC1)N1CC1`, the Potency in assay [1] was 14.4 µM (active). The Potency result in assay [2], in [3], in assay [5], in [6], in assay [7] and in assay [8] was “inactive” throughout. Also, the Potency entry in assay [9] and in assay [10] was “inactive” throughout.

Take `C=CC(=C)CCC=C(C)C`: the Potency entry in assay [1], in assay [2], in assay [3], in assay [4], in assay [5] and in assay [7] was “inactive” throughout. The Potency entry in assay [8] and in [9] was “inactive” throughout.

For the compound `CCN=c1cc2oc3cc(NCC)c(C)cc3c(-c3ccccc3C(=O)OCC)c-2cc1C`, the Potency in assay [1] was 48.4 µM (active); in assay [3], 60.9 µM (active) and 15.4 µM (active); in [4], 9.65 µM (active) and 6.86 µM (active); in [8], 39.8 µM (active) and 35.5 µM (active). For the same compound, the Potency entry in assay [2], in assay [5] and in assay [9] was “inactive” each time.

On to `CC1=C(/C=C/C(C)=C/C=C/C(C)=C/C(=O)Nc2ccc(O)cc2)C(C)(C)CCC1`, for which the Potency in [1] was 29.8 µM (active); in assay [3], 29.8 µM (active) and 62.7 µM (active); in [4] it was 23.7 µM (active) and 28 µM (active); in assay [6] it was 3.35 µM (active) and 2.8 µM (active). Moreover, the Potency entry in [2], in assay [5], in [7], in assay [8], in [9] and in [10] was “inactive” throughout.

Regarding `CCC(=O)OCCc1ccccc1`, the Potency result in assay [1], in [2], in [3], in assay [4], in assay [5] and in [6] was “inactive” throughout. The Potency result in assay [8], in [9] and in [10] was “inactive” each time.
